Compound activity as filed in PubChem.
WT yeast gro inh – growth inhibition of WT strain, primary screen, mitochondrial fusion inhibitor project, WT and mutant strains, chemical genetic; 2.1% of 190,000 active; mitochondrial fusion phenotypic screen; inhibition, % at 10 µM; in the data active means inhibition above about 58%; tested in S. cerevisiae
RAM inhibit – inhibitors of the yeast RAM network, primary screen, dse1pr::URA3 reporter, 5-FOA selection; S. cerevisiae dse1pr::URA3 reporter, 5-FOA growth OD615, 2 d; analog-sensitive cbk1-as2 kinase mutant strain; inhibition, % at 50 µM; 1.8% of 190,000 active; AID 868, 2007;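 active means inhibition above a set limit, 3 SD over mean compound inhibition, cut at about 8.4% in these data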;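 further: 0% = DMSO-only wells with no growth and 100% = 10 µM 1-NA-PP1 full growth; inhibition rescues growth on 5-FOA so higher OD means more RAM inhibition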
L major viab – Leishmania major promastigote growth inhibition, primary screen; AID 1063, 2008; 9% of 200,000 active; inhibition, % at 10 µM; Leishmania major promastigotes, resazurin fluorescence viability; in the data active means inhibition above about 50%;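 further: promastigotes grown with compound for 44 hours at 28 °C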
CHOP inh – inhibitors of CHOP promoter induction, primary screen, cell-based, unfolded protein response, luciferase reporter; 3.8% of 220,000 active; CHO-K1 CHOP-promoter luciferase, tunicamycin-induced, 15-18 h; inhibition, % at 10 µM;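 active means compounds that reduced the stress-induced luciferase reporter signal by more than about 70% of percent inhibition, limit read from the data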;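 further: 0% = tunicamycin plus vehicle and 100% = wells without tunicamycin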
An asterisk follows results filed as active. A selection: hits, their analogues and other compounds. The true share with any hit is near 13%.

For O=C1SC(SCc2ccccc2)=N/C1=C\c1ccco1 the results were WT yeast gro inh 24.5, RAM inhibit 8.8*, L major viab -8.3 and CHOP inh 60.5.
For CC(=O)Nc1ccc(NC(=O)C/C(C)=N/NC(=O)C(=O)Nc2ccc(C)c(Cl)c2)cc1 the results were CHOP inh 87.2*.
Screening CCOC(=O)c1c(C)nc2sc(C(=O)Nc3ccccc3)c(N)c2c1-c1ccc(OC)cc1 returned WT yeast gro inh 5.1, RAM inhibit 3.7, L major viab 96.6* and CHOP inh 2.2.
`COc1ccccc1N1CCN(C(=O)COc2cc(C)ccc2C)CC1` gave WT yeast gro inh 1.0, RAM inhibit 2.3, L major viab 64.2* and CHOP inh 16.3.
CN(C)/C=C\C(=C/C(=O)C(F)(F)F)Nc1ccccc1Oc1ccccc1 was read as WT yeast gro inh -11.3, RAM inhibit 1.2, L major viab 3.1 and CHOP inh 18.0.
Screening COc1ccc(C2CC(c3ccccc3)=NN2S(=O)(=O)c2ccccc2)cc1 (configuration not stated) returned CHOP inh 5.2.
Screening Cc1ccc(C(c2nnnn2CC2CCCO2)N2CCN(C)CC2)cc1 (configuration not stated) returned WT yeast gro inh 16.0, RAM inhibit 1.0, L major viab -3.6 and CHOP inh 13.8.
For O=C(C1CCN(S(=O)(=O)c2ccccc2[N+](=O)[O-])CC1)N1CCOCC1 the results were WT yeast gro inh 3.3, RAM inhibit 1.0, L major viab -1.4 and CHOP inh 9.6.
Screening CC1CC(C)CN(CCCNC(=O)c2csc3c2CCCC3)C1 (configuration not stated) returned WT yeast gro inh 21.2, RAM inhibit -0.1, L major viab 92.5* and CHOP inh 9.2.
For COC(=O)CSc1snnc1-c1ccc(Cl)cc1Cl the results were WT yeast gro inh 10.2, RAM inhibit 0.0, L major viab -6.9 and CHOP inh 24.8.
For Brc1ccccc1OCCCCn1cnc2ccccc21 the results were WT yeast gro inh 47.5, RAM inhibit -0.2, L major viab 19.2 and CHOP inh 43.2.
`CC(/C=N/NC(=O)Cn1nccc1C)=C\c1ccc(C(C)C)cc1` gave WT yeast gro inh 0.6, RAM inhibit -0.1, L major viab 4.3 and CHOP inh 76.3*.
For O=C(CCc1nnc(Cc2cccc(C(F)(F)F)c2)o1)NC1CC1 the results were WT yeast gro inh 5.1, RAM inhibit -0.1, L major viab -3.9 and CHOP inh 78.0*.
Screening Cc1ccc2nc(C(F)(F)F)c(C#N)c(N)c2c1 returned WT yeast gro inh -2.6, RAM inhibit 0.9, L major viab 68.0* and CHOP inh 53.8.
For CCc1sc(C(=O)NCCc2ccc(S(N)(=O)=O)cc2)cc1Br the results were WT yeast gro inh -16.0, RAM inhibit 3.4, L major viab 14.3 and CHOP inh 12.3.
For Cc1cc(NC(=O)CN2CCN(C/C=C/c3ccccc3)CC2)c([N+](=O)[O-])cc1C the results were WT yeast gro inh 9.3, RAM inhibit 0.0, L major viab 84.6* and CHOP inh 61.6.
CC1C/C(=C\c2cccnc2)C(=O)/C(=C/c2cccnc2)C1 (configuration not stated) was read as WT yeast gro inh 55.4, RAM inhibit 2.2, L major viab 100.3* and CHOP inh 102.0*.
`CCOC(=O)c1ccc(NC(=O)CN2C(=O)NC3(CCCCCC3)C2=O)cc1` gave WT yeast gro inh 7.0, RAM inhibit 2.6, L major viab 90.9* and CHOP inh -7.6.
For Cc1ccc(-c2nnc(-c3ccc4c(c3)OCO4)o2)cc1 the results were WT yeast gro inh -12.3, RAM inhibit 3.8, L major viab 0.1 and CHOP inh 25.4.
For CN(C)/C=N/c1cc(=O)[nH]c(=O)n1C the results were WT yeast gro inh 22.6, RAM inhibit 1.2, L major viab -6.6 and CHOP inh 6.3.
CCCNC(=S)N1CCN(C(c2ccccc2)c2ccccc2)CC1 was read as WT yeast gro inh 69.1*, RAM inhibit -1.2, L major viab 35.7 and CHOP inh -0.1.
For O=C(NCCCn1ccnc1)c1cc(-c2ccc(Br)cc2)on1 the results were WT yeast gro inh 25.1, RAM inhibit 1.0, L major viab 96.2* and CHOP inh -9.8.
Screening COc1ccc(NC(=S)NCCCN2CCN(C3CCCCC3)CC2)cc1 returned WT yeast gro inh -9.4, RAM inhibit 2.6, L major viab 21.8 and CHOP inh 29.4.
